This passage reports outcome and AC50 results from PubChem BioAssay (EPA / NIEHS).

Each structure is given as a SMILES string. More than one record can exist for a structure, and the calls need not agree. Calls of active or inactive are those of the source. Rule for the calls: active = hit-call score of the fitted dose curve at least 0.9, where 1 is the maximum; inactive = score below 0.9.

The test can be described thus: ATG_Oct_MLP_CIS: Attagene CIS-FACTORIAL HepG2 Assay for human Octamer-Binding Transcription Factor (Oct) (AID 2282993). Particulars: HepG2 Attagene cis-factorial Oct reporter, mRNA; actives raise or lower the signal. As for the experimental part: ATG_CIS is a cell-based, multiplexed-readout assay that uses HepG2, a human liver cell line, with measurements taken at 24 hours after chemical dosing in a 24-well plate.ATG_Oct_MLP_CIS is one of 52 assay component(s) measured or calculated from the ATG_CIS assay. It is designed to make measurements of mRNA induction, a form of inducible reporter, as detected with fluorescence intensity signals by Reverse transcription polymerase chain reaction (RT-PCR) and Capillary electrophoresis technology.Data from the assay component ATG_Oct_MLP_CIS was analyzed into 1 assay endpoint. This assay endpoint, ATG_Oct_MLP_CIS, was analyzed with bidirectional fitting relative to DMSO as the negative control and baseline of activity. Using a type of inducible reporter, measures of mRNA for gain or loss-of-signal activity can be used to understand the reporter gene at the transcription factor-level as they relate to the gene POU2F1. Furthermore, this assay endpoint can be referred to as a primary readout, because this assay has produced multiple assay endpoints where this one serves a reporter gene function. To generalize the intended target to other relatable targets, this assay endpoint is annotated to the dna binding intended target family, where the subfamily is POU domain protein.
Human liver HepG2 cells are transiently transfected with multiple reporter transcription units (MRTUs) in 6-well plates using FuGene 6 reagent (Roche; 3 ml FuGene/1 mg DNA). The MRTU constructs are regulated by a cis-regulating element (promoter). […] A major difference between the CIS and TRANS system is that in CIS activities of endogenous TFs are measured, whereas the TRANS assay evaluates changes in activities of exogenous, chimeric NR-Gal4 proteins. […] At the end of 24 hour incubation, total RNA was isolated using TriZol reagent (Invitrogen). The isolated RNA is then reverse-transcribed using oligo(dT) primer and Mo-MLV reverse transcriptase (Invitrogen) with DNAse I (Ambion) treatment for 30 min. The one-tenth of the produced cDNA was amplified by PCR using Taq DNA polymerase (Invitrogen) and two reporter sequence-specific primers. The PCR products were fluorescently labeled by primer extension with 6-arboxyfluorescein (6-FAM) 5'-labeled reporter sequence-specific primer (2 min at 95 C, 20 s at 68 C and 10 min at 72 C) and these products were digested with 5U of HpaI (New England Biolabs) for 2h at 37 C. The fragments were purified using Qiaquick PCR columns (Qiagen), analyzed on an ABI 3130xL genetic analyzer (Applied Biosystems) with peak positions identified by using a set of X-rhodamine (ROX)-labeled MapMarker1000 molecular weight standards (BioVentures). The raw capillary electrophoresis data was processed using Attagraph software (Attagene).
In the case of `FC(F)(F)N1C(F)(F)C(F)(F)OC(F)(F)C1(F)F`, the result was inactive.

Turning to `Cc1cc(Cc2cc(C)cc(C(C)(C)C)c2O)c(O)c(C(C)(C)C)c1`, the compound was called inactive.

Consider `C[C@]12CC[C@@H]3c4ccc(O)cc4CC[C@H]3[C@@H]1CC[C@@H]2OC(=O)CCC1CCCC1`, for which the outcome was inactive.

On to `CC(C)(C)c1ccc(O)c(O)c1`, for which the compound was classed as inactive.

On to `C[N+](C)(CCCNS(=O)(=O)CCC(F)(F)C(F)(F)C(F)(F)C(F)(F)C(F)(F)C(F)(F)F)CC(=O)[O-]`, for which the outcome was inactive.

As to `CCCCC=O`, the call was inactive.

In the case of `FC(F)(F)C(F)(F)C(F)(F)Br`, the call was inactive.

Regarding `CCCCc1oc2ccccc2c1C(=O)c1cc(I)c(OCCN(CC)CC)c(I)c1`, the AC50 was 27.3 µM (active).

For `C/C=C/C(=O)C1=C(C)CCCC1(C)C`, the AC50 is 27.1 µM (active).

With `O=C(O)C(=O)O`, the result was inactive.

As to `C=COC(=O)C(C)(C)CCCCCC`, the compound was classed as inactive.

As for `CCOCCOCC`, the call was inactive.

Turning to `c1ccc2c(c1)CCC2`, the result was inactive.

With `Nc1cc(Cl)c(-c2cc(Cl)c(N)cc2Cl)cc1Cl`, the AC50 is 11.1 µM (active).

In the case of `CC(=O)CC(C)C`, the result was inactive.

For the compound `CCC(C)c1ccccc1O` (stereo unspecified), the outcome was inactive.

On to `O=C1OC(=O)C(F)(F)C1(F)F`, for which the result was inactive.

Consider `CCOC=C(C(=O)OCC)C(=O)OCC`, for which the outcome was inactive.

Consider `CCCCCCCCCCCC`, for which the outcome was inactive.

In the case of `COCN(COC)c1nc(N(COC)COC)nc(N(COC)COC)n1`, the result was inactive.

In the case of `CCOC=O`, the result was inactive.

As for `CCCCCCOC(=O)c1ccc(O)cc1`, the AC50 is 57 µM (active).

For `O=S(=O)(O)c1ccccc1`, the compound was called inactive.

Turning to `Cc1ccc(S(=O)(=O)O)cc1`, the compound was classed as inactive.

For `COCC1CCC(CO)CC1` (stereo unspecified), the outcome was inactive.

As for `Nc1ccc(O)c(C(=O)O)c1`, the outcome was inactive.

`CC(O)COc1ccccc1` (stereo unspecified): the compound was called inactive.

As to `CC(C)(c1ccc(Oc2ccc(N)cc2)cc1)c1ccc(Oc2ccc(N)cc2)cc1`, the result was inactive.

`COc1cc(OC)nc(NC(=O)NS(=O)(=O)Nc2ccccc2C(=O)N(C)C)n1`: the compound was called inactive.

For the compound `O=C(CC(=O)C(F)(F)C(F)(F)C(F)(F)F)c1cccs1`, the outcome was inactive and the AC50 was 9.28 µM (active).

As to `CC(C)CCOCCC(C)C`, the compound was classed as inactive.

With `CCCCCCCCCCCCOC(=O)c1cc(O)c(O)c(O)c1`, the AC50 was 11.1 µM (active).

`OCC(CO)(CBr)CBr`: the compound was classed as inactive.

For the compound `O=C1OC2(c3ccccc31)c1cc(I)c(O)c(I)c1Oc1c2cc(I)c(O)c1I`, the outcome was inactive.

In the case of `CCc1cccc(CC)c1NC(=O)C(=O)O`, the compound was called inactive.

Take `O=C(O)c1cccc(C(=O)O)n1`: the outcome was inactive.

On to `COc1cccc(O)c1`, for which the compound was called inactive.

In the case of `Cc1[nH]nc2c1N=C(c1ccccc1Cl)c1cc([N+](=O)[O-])ccc1N2`, the compound was classed as inactive.

Take `CN(C)c1ccc(C(=C2C=CC(=[N+](C)C)C=C2)c2ccccc2)cc1`: the AC50 is 2.27 µM (active) and the compound was called inactive.

In general, AC50 refers to the concentration at which the activity in the assay is half-maximal.
